Source: PubChem BioAssay (Tox21)
Inconclusive results are not listed. Activity calls are given as the source filed them. Unless noted, calls come from the whole dose curve.

Assays:
[1] = Nuclear factor erythroid 2-related factor 2/antioxidant responsive element (Nrf2/ARE) small molecule agonists: qHTS cell viability counter screen in human keratinocytes (AID 1919968; active = well fitted curve in the direction sought with a large enough effect in the repeat runs; an effect the other way counts as inactive or inconclusive; note: nearly all actives have a fitted effect of over 55% in size)
Procedure, shortened: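 Measured as CellTiter-Fluor fluorescence, this readout tracks cytotoxicity in the same wells as the ARE-luciferase screen. HaCaT reporter cells (1,500/well) received compounds after a 5 h pre-incubation and were exposed for 23 h.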

[2] = Nuclear factor erythroid 2-related factor 2/antioxidant responsive element (Nrf2/ARE) small molecule agonists: luciferase reporter gene qHTS assay in human keratinocytes (AID 1919969); note: nearly all actives have a fitted effect of over 35% in size
[3] = target: Gonadotropin-releasing hormone receptor (Homo sapiens) (UniProt P30968); experiment: Human gonadotropin-releasing hormone receptor (GnRHR) small molecule agonists, calcium flux assay in GnRHR-HEK293 cells (AID 1920063); note: nearly all actives have a fitted effect of over 35% in size
Chain of Gonadotropin-releasing hormone receptor (Homo sapiens) (P30968 whole entry, looked up): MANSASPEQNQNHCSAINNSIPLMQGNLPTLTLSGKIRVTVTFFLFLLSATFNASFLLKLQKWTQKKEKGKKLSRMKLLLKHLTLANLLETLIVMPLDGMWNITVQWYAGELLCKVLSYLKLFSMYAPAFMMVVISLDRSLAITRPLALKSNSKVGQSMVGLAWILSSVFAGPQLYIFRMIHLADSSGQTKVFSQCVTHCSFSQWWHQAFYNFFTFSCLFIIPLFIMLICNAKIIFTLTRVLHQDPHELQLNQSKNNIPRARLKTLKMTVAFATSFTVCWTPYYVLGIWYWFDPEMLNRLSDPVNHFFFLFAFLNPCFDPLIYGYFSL
Procedure, shortened: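 Fluorescence kinetics (480 nm excitation, 540 nm emission; 3 min, 1 s steps) report calcium mobilisation in human GnRHR-HEK293 cells in agonist mode. Dye incubation: 1 h, 37 C.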

[4] = target: KiSS-1 receptor (Homo sapiens) (UniProt Q969F8); experiment: Human kisspeptin (KISS1R) small molecule agonists, calcium flux assay in KISS1R-HEK293 cells (AID 1920064; active = well fitted curve in the direction sought with a large enough effect in the repeat runs; an effect the other way counts as inactive or inconclusive)
Chain of KiSS-1 receptor (Homo sapiens) (Q969F8 whole entry, looked up): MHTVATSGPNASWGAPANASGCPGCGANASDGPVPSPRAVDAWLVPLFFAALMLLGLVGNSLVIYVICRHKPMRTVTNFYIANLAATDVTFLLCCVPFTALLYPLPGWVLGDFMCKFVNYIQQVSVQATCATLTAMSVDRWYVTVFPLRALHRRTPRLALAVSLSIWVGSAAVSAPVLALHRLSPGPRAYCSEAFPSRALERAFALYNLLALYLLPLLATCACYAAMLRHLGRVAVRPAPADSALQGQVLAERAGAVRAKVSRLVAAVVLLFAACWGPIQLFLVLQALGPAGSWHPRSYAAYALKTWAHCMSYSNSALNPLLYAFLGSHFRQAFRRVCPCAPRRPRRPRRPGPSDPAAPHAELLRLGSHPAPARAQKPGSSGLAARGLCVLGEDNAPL
Procedure, shortened: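 Measures KISS1R agonism through calcium-sensitive dye fluorescence in stably transfected HEK293 cells, read for 3 min after pin-tool compound delivery; 15-point titrations in triplicate.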

[5] = G protein-coupled receptor (GPCR) small molecule agonists, calcium flux assay: HEK293 wild type cell line counter screen (AID 1920065)
Procedure, shortened: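 Readout: fluorescence at 480 nm excitation/540 nm emission, sampled at 1 s intervals for 3 min. Cells had been cultured 18 h, then dye-loaded 1 h at 37 C before compound or ATP addition.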

[6] = p53 small molecule agonists, cell-based qHTS assay with human liver microsomes (AID 1963577);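 note: p53 response element beta-lactamase reporter cells with liver microsomes plus NADPH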
Procedure, shortened: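 Metabolically competent format: test substances, human liver microsomes and NADPH (both 0.5 mg/mL final) incubated with p53RE-bla cells 16 h at 37 C. Beta-lactamase reporter signal then quantified by fluorescence.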

[7] = p53 small molecule agonists, cell-based qHTS assay with rat liver microsomes (AID 1963578)
Procedure, shortened: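 Each plate received p53RE-bla cells, then compound, then rat liver microsomes and NADPH (both 0.5 mg/mL final). Plates were held 16 h at 37 C, and beta-lactamase activity was detected with LiveBLAzer over 2 h.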

[8] = p53 small molecule agonists, cell-based qHTS assay with human liver microsomes: qHTS cell viability counter screen (AID 1963579); note: nearly all actives have a fitted effect of over 45% in size
Procedure, shortened: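 Tox21 library compounds, delivered from DMSO stocks, were tested on p53RE-bla cells together with 0.5 mg/mL human liver microsomes and 0.5 mg/mL NADPH (final) over 16 h at 37 C; CellTiter-Glo luminescence served as the cytotoxicity measure.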

[9] = p53 small molecule agonists, cell-based qHTS assay with rat liver microsomes: qHTS cell viability counter screen (AID 1963580); note: nearly all actives have a fitted effect of over 45% in size
Procedure, shortened: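 p53RE-bla HCT-116 cells (4,000/well) rested 5 h at 37 C, then given Tox21 compounds in DMSO with rat liver microsomes (0.5 mg/mL final) plus NADPH (0.5 mg/mL final) for 16 h at 37 C. Viability read by CellTiter-Glo luminescence after 30 min at room temperature.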

[10] = p53 small molecule agonists, cell-based qHTS assay: qHTS cell viability counter screen (AID 1963581); note: nearly all actives have a fitted effect of over 45% in size
Procedure, shortened: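 In the same plates used for the p53 bla reporter, HCT-116 cells given compounds for 16 h at 37 C received CellTiter-Glo; luminescence was recorded 30 min later at room temperature.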

[11] = p53 small molecule agonists, cell-based qHTS assay (AID 1963582; active = well fitted activation curve with a large enough effect in the signal ratio in the repeat runs, not every such curve was filed as active; the % refers to the signal ratio)
Procedure, shortened: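 Compounds are pin-transferred in DMSO onto p53RE-bla cells and incubated 16 h at 37 C. The B/G FRET beta-lactamase substrate is then applied for 2 h at RT and fluorescence recorded.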

[12] = target: 5-hydroxytryptamine receptor 2A (Homo sapiens) (UniProt P28223); experiment: 5-hydroxytryptamine receptor 2A (HTR2A) small molecule antagonists, cell-based qHTS assay (AID 1963586); note: nearly all actives have a fitted effect of over 45% in size
Chain of 5-hydroxytryptamine receptor 2A (Homo sapiens) (P28223 whole entry, looked up): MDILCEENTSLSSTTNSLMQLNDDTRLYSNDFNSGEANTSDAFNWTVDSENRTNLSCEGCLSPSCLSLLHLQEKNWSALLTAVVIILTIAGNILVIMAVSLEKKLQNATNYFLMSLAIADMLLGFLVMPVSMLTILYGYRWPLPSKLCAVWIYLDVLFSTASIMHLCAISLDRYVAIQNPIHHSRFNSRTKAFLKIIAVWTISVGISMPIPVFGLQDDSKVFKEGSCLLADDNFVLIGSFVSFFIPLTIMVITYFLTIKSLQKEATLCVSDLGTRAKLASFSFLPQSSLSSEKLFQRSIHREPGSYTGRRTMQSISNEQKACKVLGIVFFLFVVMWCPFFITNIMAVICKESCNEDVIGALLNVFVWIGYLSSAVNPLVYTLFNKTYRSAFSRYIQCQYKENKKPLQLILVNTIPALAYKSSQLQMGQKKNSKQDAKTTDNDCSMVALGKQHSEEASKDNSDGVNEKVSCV
Procedure, shortened: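 Antagonist-mode intracellular calcium assay: DOI (4 nM) added after 5 min compound pre-incubation at room temperature to dye-loaded HTR2A-CHO cells. Fluorescence followed for 3 min, sampled every second.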

[13] = target: 5-hydroxytryptamine receptor 2A (Homo sapiens) (UniProt P28223); experiment: 5-hydroxytryptamine receptor 2A (HTR2A) small molecule agonists, cell-based qHTS assay (AID 1963587); note: nearly all actives have a fitted effect of over 30% in size
Procedure, shortened: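 HTR2A-CHO cells, plated 18 h at 37 C/5% CO2, dye-loaded 1 h at 37 C; compounds in DMSO added by pin tool (agonist mode). Intracellular calcium flux read as kinetic fluorescence on FDSS over 2 min at 1 s intervals.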

[14] = target: Muscarinic acetylcholine receptor M1 (Homo sapiens) (UniProt P11229); experiment: Cholinergic receptor muscarinic 1 (CHRM1) small molecule antagonists, cell-based qHTS assay (AID 1963588); note: nearly all actives have a fitted effect of over 40% in size
Chain of Muscarinic acetylcholine receptor M1 (Homo sapiens) (P11229 whole entry, looked up): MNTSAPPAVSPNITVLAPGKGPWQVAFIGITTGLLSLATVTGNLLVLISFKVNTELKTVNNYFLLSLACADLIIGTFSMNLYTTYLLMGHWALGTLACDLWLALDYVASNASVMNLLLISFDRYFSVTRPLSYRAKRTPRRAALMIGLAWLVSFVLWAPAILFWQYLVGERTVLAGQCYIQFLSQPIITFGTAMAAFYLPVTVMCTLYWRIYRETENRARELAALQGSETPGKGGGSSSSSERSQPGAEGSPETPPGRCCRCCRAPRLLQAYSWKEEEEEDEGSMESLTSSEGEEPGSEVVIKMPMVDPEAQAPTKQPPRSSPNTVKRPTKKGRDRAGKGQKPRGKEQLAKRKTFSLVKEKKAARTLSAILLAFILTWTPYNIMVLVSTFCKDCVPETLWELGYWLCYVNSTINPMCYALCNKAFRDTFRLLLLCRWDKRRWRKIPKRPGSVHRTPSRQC
Procedure, shortened: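 CHRM1-CHO calcium-flux assay, antagonist mode. Cells were seeded 18 h, dye-loaded 1 h at 37 C and given compound for 5 min at RT, then acetylcholine was added at 50nM. FDSS fluorescence was read 3 min; 15 concentrations, three runs.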

[15] = target: Muscarinic acetylcholine receptor M1 (Homo sapiens) (UniProt P11229); experiment: Cholinergic receptor muscarinic 1 (CHRM1) small molecule agonists, cell-based qHTS assay (AID 1963589); note: nearly all actives have a fitted effect of over 35% in size
Procedure, shortened: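 Each compound was tested at 15 concentrations across three independent runs on dye-loaded CHO cells stably expressing human CHRM1, reading intracellular calcium fluorescence kinetically at 1 sec intervals.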

[16] = cAMP Responsive Elements (CRE) small molecule antagonists, cell-based qHTS assay (AID 1963591; active = well fitted inhibition curve with a large enough effect in the signal ratio in the repeat runs, not every such curve was filed as active; the % refers to the signal ratio)
Procedure, shortened: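 Inhibition of NKH477-driven (0.25 uM final) CRE-beta-lactamase signal in HEK293T cells, 3 h compound exposure at 37 °C, detected by FRET substrate fluorescence.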

[17] = target: D(2) dopamine receptor (Homo sapiens) (UniProt P14416); experiment: Dopamine D2 receptor (DRD2) small molecule agonists, cell-based qHTS assay (AID 1963594); note: nearly all actives have a fitted effect of over 35% in size
Chain of D(2) dopamine receptor (Homo sapiens) (P14416 whole entry, looked up): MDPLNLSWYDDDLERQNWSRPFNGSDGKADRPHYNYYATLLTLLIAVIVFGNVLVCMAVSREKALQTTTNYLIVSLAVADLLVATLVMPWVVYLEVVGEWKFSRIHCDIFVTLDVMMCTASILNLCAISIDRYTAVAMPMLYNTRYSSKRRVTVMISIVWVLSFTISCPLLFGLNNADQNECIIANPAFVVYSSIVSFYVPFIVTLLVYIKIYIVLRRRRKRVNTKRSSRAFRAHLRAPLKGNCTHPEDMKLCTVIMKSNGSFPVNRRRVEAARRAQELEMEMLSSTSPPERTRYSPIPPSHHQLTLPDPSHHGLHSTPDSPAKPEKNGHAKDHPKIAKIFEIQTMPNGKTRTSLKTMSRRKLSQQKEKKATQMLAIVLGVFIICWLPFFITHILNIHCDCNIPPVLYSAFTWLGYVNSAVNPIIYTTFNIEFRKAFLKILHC
Procedure, shortened: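 HEK293 cells stably expressing DRD2 were cultured 24 h at 37 C, then given Ro20-1724 (0.1 mM final) and compounds for 10 min at room temperature. NKH477 (200nM) was then added for 30 min. cAMP was read by HTRF.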

[18] = target: D(2) dopamine receptor (Homo sapiens) (UniProt P14416); experiment: Dopamine D2 receptor (DRD2) small molecule antagonists, cell-based qHTS assay (AID 1963595; active = well fitted inhibition curve with a large enough effect in the signal ratio in the repeat runs, with a control signal flat; the % refers to the signal ratio)
Procedure, shortened: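 HEK293 cells stably expressing DRD2 were preincubated with 0.1 mM Ro20-1724, then with compound for 10 min at room temperature. Cells were stimulated with 200 nM NKH477 plus 12 nM quinpirole for 30 min, and cAMP was read by HTRF.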

[19] = cAMP Responsive Elements (CRE) small molecule agonists, cell-based qHTS assay (AID 1963590)
Procedure, shortened: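 Cell line: CRE-bla HEK 293T; medium DMEM/10% dialyzed FBS/0.1 mM NEAA/1 mM pyruvate/25 mM HEPES; 3 h compound exposure; beta-lactamase FRET readout after 2 h substrate loading at RT.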

[20] = target: Beta-2 adrenergic receptor (Homo sapiens) (UniProt P07550); experiment: Adrenergic beta2 receptor (ADRB2) small molecule antagonists, cell-based qHTS assay (AID 1963592); note: series mostly up to about 92 µM; nearly all actives have a fitted effect of over 50% in size
Chain of Beta-2 adrenergic receptor (Homo sapiens) (P07550 whole entry, looked up): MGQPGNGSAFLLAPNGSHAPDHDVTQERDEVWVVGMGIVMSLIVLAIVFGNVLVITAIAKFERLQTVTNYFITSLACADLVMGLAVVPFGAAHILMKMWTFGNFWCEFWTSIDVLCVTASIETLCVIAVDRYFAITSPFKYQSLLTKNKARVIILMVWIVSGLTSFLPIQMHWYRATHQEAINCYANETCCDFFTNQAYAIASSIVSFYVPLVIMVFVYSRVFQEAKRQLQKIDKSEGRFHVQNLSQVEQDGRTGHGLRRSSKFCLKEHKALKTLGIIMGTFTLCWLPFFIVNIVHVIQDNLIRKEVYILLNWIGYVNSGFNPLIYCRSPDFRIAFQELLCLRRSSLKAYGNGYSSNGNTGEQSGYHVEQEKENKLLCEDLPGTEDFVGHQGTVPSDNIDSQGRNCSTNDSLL
Procedure, shortened: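 Cells (CHO, stable ADRB2 overexpression) incubated 18-20hr at 37C; compounds added from DMSO; agonist mix (1nM isoproterenol, 100uM IBMX, 25uM Ro-20-1724) added; 0.5hr RT; d2-cAMP and anti-cAMP-cryptate added; 1hr RT; 665/615 nm read.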
% is set by controls: 0 for no effect and ±100 for the full control effect.

O=C(O)c1cc(=O)c2ccccc2o1
inactive: Potency [1] | Potency [2] | Potency [3] | Potency [4] | Potency [5] | Potency [6] | Potency [7] | Potency [8] | Potency [9] | Potency [10] | Potency [11] | Potency [12] | Potency [13] | Potency [14] | Potency [15] | Potency [16] | Potency [17] | Potency [18]

Cc1ccccc1N=O
inactive: Potency [1] | Potency [2] | Potency [3] | Potency [4] | Potency [5] | Potency [6] | Potency [7] | Potency [8] | Potency [9] | Potency [10] | Potency [11] | Potency [12] | Potency [13] | Potency [14] | Potency [15] | Potency [19] | Potency [20] | Potency [17] | Potency [18]

CC(=O)SC[C@@H](C)C(=O)N1CCC[C@H]1C(=O)N[C@@H](Cc1ccccc1)C(=O)O
inactive: Potency [1] | Potency [2] | Potency [3] | Potency [4] | Potency [5] | Potency [6] | Potency [7] | Potency [8] | Potency [9] | Potency [10] | Potency [11] | Potency [12] | Potency [13] | Potency [14] | Potency [15] | Potency [16] | Potency [20] | Potency [17] | Potency [18]

C[C@@H]1NC(=O)[C@@H](N)CNC(=O)[C@H](C2CCNC(N)=N2)NC(=O)/C(=C/NC(N)=O)NC(=O)[C@H](CNC(=O)C[C@@H](N)CCCN)NC1=O (some centres undefined)
inactive: activity change, negative = cytotoxicity [1] -0.202% [at 0.349 µM] | activity, positive = activation [2] -0.551% [at 0.349 µM] | activity change [3] -0.0026% [at 0.217 µM, hits give high values] | activation [4] 4.86% [at 0.29 µM] | activation [5] -0.973% [at 0.217 µM] | activation [6] -0.0566% [at 0.249 µM] | activation [7] 0.811% [at 0.249 µM] | activity change, negative = cytotoxicity [8] 0.952% [at 0.249 µM] | activity change, negative = cytotoxicity [9] -3.72% [at 0.249 µM] | activity change, negative = cytotoxicity [10] -17.8% [at 0.249 µM] | activation [11] 5.76% [at 0.249 µM] | activity, negative = inhibition [12] 39.2% [at 0.233 µM] | activation [13] -0.558% [at 0.292 µM] | activity, negative = inhibition [14] -3.02% [at 0.232 µM] | activation [15] -0.0449% [at 0.29 µM] | activity change, negative = inhibition [16] 0.0328% [at 0.349 µM] | activity change, negative = inhibition [20] 6.03% [at 0.349 µM] | activation [17] -0.993% [at 0.349 µM] | activity change, negative = inhibition [18] -5.12% [at 0.348 µM]

CCC1CCCCC1
inactive: Potency [1] | Potency [2] | Potency [3] | Potency [4] | Potency [5] | Potency [6] | Potency [7] | Potency [8] | Potency [9] | Potency [10] | Potency [11] | Potency [12] | Potency [13] | Potency [14] | Potency [15] | Potency [16] | Potency [20] | Potency [17] | Potency [18]
